Measured values reported in PubChem BioAssay (EPA / NIEHS).
Activity calls are given as the source filed them. How the source made its calls: active means hit-call score of the fitted dose curve at least 0.9, where 1 is the maximum; inactive means score below 0.9.

Experiments:
[1] = CEETOX_H295R_PROG: CeeTox H295R High-throughput Steroidogenesis Assay for Progesterone (PROG) (AID 2283442); details: actives raise or lower the signal;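 on AC50: human H295R adrenal cells primed with 10 µM forskolin before dosing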
Outline: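 H295R adrenal cells prestimulated 48 h with 10 uM forskolin, then exposed 48 h to test chemical in 0.1% DMSO. Progesterone in medium quantified by HPLC-MS/MS after MTBE extraction; viability checked by MTT in same wells.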

[2] = read-out: Tumor necrosis factor receptor superfamily member 6 (Homo sapiens) (UniProt P25445); assay: LTEA_HepaRG_FAS: Life Technologies and Expression Analysis (LTEA) Assay for Fas cell surface death receptor (FAS) using HepaRG (AID 2283447); details: mRNA level, 48 h; actives raise or lower the signal
Outline: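 Differentiated HepaRG cells in serum-free induction medium were exposed 48 h to 8 half-log concentrations up to 100 uM in 0.5% DMSO, in duplicate. FAS mRNA was measured by qRT-PCR normalised to ACTB, GAPDH and POLR2A; bidirectional fit versus DMSO.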

[3] = read-out: Fatty acid synthase (Homo sapiens) (UniProt P49327); assay: LTEA_HepaRG_FASN: Life Technologies and Expression Analysis (LTEA) Assay for Fatty Acid Synthase (FASN) using HepaRG (AID 2283448); details: mRNA level, 48 h; actives raise or lower the signal
Outline: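 HepaRG, 48 h exposure, 8-pt half-log series top 100 uM, 0.5% DMSO vehicle, duplicates. Readout: FASN transcript by Fluidigm qRT-PCR; housekeeping-normalized; bidirectional curve fit vs DMSO baseline.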

[4] = read-out: Cyclin Dependent Kinase Inhibitor 1A (CDKN1A), CDKN1A (gene 1026); assay: LTEA_HepaRG_CDKN1A: Life Technologies and Expression Analysis (LTEA) Assay for Cyclin Dependent Kinase Inhibitor 1A (CDKN1A) using HepaRG (AID 2283450); details: mRNA level, 48 h; actives raise or lower the signal
Outline: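 Differentiated HepaRG cells in serum-free induction medium, exposed 48 h in duplicate to eight half-log concentrations up to 100 uM in 0.5% DMSO. mRNA measured by TaqMan qRT-PCR, normalized to ACTB, GAPDH, POLR2A; bidirectional fit versus DMSO.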

[5] = read-out: Cyclin D1 (CCND1), CCND1 (gene 595); assay: LTEA_HepaRG_CCND1: Life Technologies and Expression Analysis (LTEA) Assay for Cyclin D1 (CCND1) using HepaRG (AID 2283451); details: mRNA level, 48 h; actives raise or lower the signal
Outline: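 Differentiated HepaRG cells exposed 48 h in serum-free induction medium to eight half-log concentrations from 100 uM top, 0.5% DMSO, duplicates. CCND1 mRNA measured by Fluidigm TaqMan qRT-PCR, normalised to ACTB, GAPDH, POLR2A; bidirectional fit.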

[6] = read-out: catalase (CAT), CAT (gene 847); assay: LTEA_HepaRG_CAT: Life Technologies and Expression Analysis (LTEA) Assay for catalase (CAT) using HepaRG (AID 2283452); details: mRNA level, 48 h; actives raise or lower the signal
Outline: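 HepaRG cells in serum-free induction medium, 0.5% DMSO vehicle, exposed 48 h in duplicate over 8 half-log concentrations from 100 uM. CAT mRNA measured by qRT-PCR, normalized to ACTB, GAPDH, POLR2A; bidirectional fit versus DMSO.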

[7] = read-out: Cytochrome P450 (CYP1A1), CYP1A1 (gene 1543); assay: LTEA_HepaRG_CYP1A1: Life Technologies and Expression Analysis (LTEA) Assay for Cytochrome P450 (CYP1A1) using HepaRG (AID 2283454); details: mRNA level, 48 h; actives raise or lower the signal
Outline: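 Differentiated human HepaRG cells, after 48 h plating, exposed in duplicate for 48 h in serum-free induction medium to 8 half-log concentrations up to 100 uM in 0.5% DMSO. CYP1A1 mRNA by qRT-PCR, normalized to ACTB/GAPDH/POLR2A; bidirectional fit versus DMSO.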

[8] = read-out: CFLAR gene, CFLAR (gene 8837); assay: LTEA_HepaRG_CFLAR: Life Technologies and Expression Analysis (LTEA) Assay for CFLAR gene using HepaRG (AID 2283455); details: mRNA level, 48 h; actives raise or lower the signal
Outline: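 qRT-PCR read-out (Fluidigm/TaqMan) of CFLAR mRNA, normalized to three housekeeping genes, in differentiated human HepaRG cells after 48 h chemical exposure; 8-point half-log series from 100 uM in 0.5% DMSO; bidirectional curve fitting versus DMSO.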

[9] = read-out: Forkhead box O1 (FOXO1), FOXO1 (gene 2308); assay: LTEA_HepaRG_FOXO1: Life Technologies and Expression Analysis (LTEA) Assay for Forkhead box O1 (FOXO1) using HepaRG (AID 2283456); details: mRNA level, 48 h; actives raise or lower the signal
Outline: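 HepaRG, 48 h exposure, 8-pt half-log series from 100 uM in 0.5% DMSO, duplicates; Fluidigm qRT-PCR mRNA, housekeeping-normalised; bidirectional fit vs DMSO baseline.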

[10] = CEETOX_H295R_TESTO: CeeTox H295R High-throughput Steroidogenesis Assay for Testosterone (TESTO) (AID 2283457); details: actives raise or lower the signal
Outline: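 H295R adrenal cells, passage ≤10, exposed to chemicals for 48 h. Testosterone in medium measured by MTBE extraction and HPLC-MS/MS against a 7-point standard curve. Bidirectional fit versus DMSO; MTT viability checked in the same wells.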

[11] = read-out: growth arrest and DNA damage 45 (GADD45A), GADD45A (gene 1647); assay: LTEA_HepaRG_GADD45A: Life Technologies and Expression Analysis (LTEA) Assay for growth arrest and DNA damage 45 (GADD45A) using HepaRG (AID 2283458); details: mRNA level, 48 h; actives raise or lower the signal
Outline: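 HepaRG, 48 h exposure, 8 conc. (top 100 uM, half-log steps), 0.5% DMSO vehicle, duplicates. Read-out: qRT-PCR mRNA level, housekeeping-normalized (ACTB/GAPDH/POLR2A). Curves fit bidirectionally vs DMSO baseline.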

[12] = read-out: Forkhead box O3 (FOXO3), FOXO3 (gene 2309); assay: LTEA_HepaRG_FOXO3: Life Technologies and Expression Analysis (LTEA) Assay for Forkhead box O3 (FOXO3) using HepaRG (AID 2283459); details: mRNA level, 48 h; actives raise or lower the signal
Outline: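 qRT-PCR readout of FOXO3 transcript, normalized to three housekeeping genes (ACTB, GAPDH, POLR2A); gain or loss fitted against 0.5% DMSO vehicle. HepaRG cells, 48 h chemical exposure, 8-point half-log series, top 100 uM.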

[13] = read-out: ABC Transporter (ABCB1), ABCB1 (gene 5243); assay: LTEA_HepaRG_ABCB1: Life Technologies and Expression Analysis (LTEA) Assay for ABC Transporter (ABCB1) using HepaRG (AID 2283460); details: mRNA level, 48 h; actives raise or lower the signal
Outline: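 HepaRG, 48 h exposure, 8-pt half-log series from 100 uM, 0.5% DMSO vehicle, duplicates. Readout: ABCB1 transcript by Fluidigm TaqMan qRT-PCR, housekeeping-normalized; bidirectional curve fit vs DMSO baseline.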

[14] = read-out: ABC Transporter (ABCC3), ABCC3 (gene 8714); assay: LTEA_HepaRG_ABCC3: Life Technologies and Expression Analysis (LTEA) Assay for ABC Transporter (ABCC3) using HepaRG (AID 2283462); details: mRNA level, 48 h; actives raise or lower the signal
Outline: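 Differentiated human HepaRG cells exposed 48 h in serum-free induction medium, 0.5% DMSO vehicle, 8-point half-log series to 100 uM in duplicate. ABCC3 mRNA by qRT-PCR, normalised to ACTB, GAPDH, POLR2A; bidirectional fit vs DMSO.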

[15] = read-out: ABC Transporter (ABCB11), ABCB11 (gene 8647); assay: LTEA_HepaRG_ABCB11: Life Technologies and Expression Analysis (LTEA) Assay for ABC Transporter (ABCB11) using HepaRG (AID 2283463); details: mRNA level, 48 h; actives raise or lower the signal
Outline: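 HepaRG, 48 h exposure, 8-pt half-log CRC top 100 uM, 0.5% DMSO vehicle, duplicates. Readout: TaqMan qRT-PCR of ABCB11 mRNA, housekeeping-normalized (ACTB/GAPDH/POLR2A). Bidirectional fit vs DMSO baseline.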

[16] = read-out: ABC Transporter (ABCC2), ABCC2 (gene 1244); assay: LTEA_HepaRG_ABCC2: Life Technologies and Expression Analysis (LTEA) Assay for ABC Transporter (ABCC2) using HepaRG (AID 2283464); details: mRNA level, 48 h; actives raise or lower the signal
Outline: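 Differentiated HepaRG cells in serum-free induction medium exposed 48 h to eight half-log concentrations up to 100 uM, 0.5% DMSO, in duplicate. ABCC2 mRNA measured by qRT-PCR (TaqMan, Fluidigm), normalized to ACTB, GAPDH and POLR2A. Fitted in both directions against DMSO.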

[17] = read-out: Broad substrate specificity ATP-binding cassette transporter ABCG2 (Homo sapiens) (UniProt Q9UNQ0); assay: LTEA_HepaRG_ABCG2: Life Technologies and Expression Analysis (LTEA) Assay for ABC Transporter (ABCG2) using HepaRG (AID 2283465); details: mRNA level, 48 h; actives raise or lower the signal
Outline: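 HepaRG, 48 h exposure, 8-pt half-log series from 100 uM, 0.5% DMSO vehicle, duplicates. Readout: ABCG2 transcript by qRT-PCR (Fluidigm array), housekeeping-normalized; bidirectional curve fit relative to DMSO baseline.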

[18] = read-out: Cyclin D2 (CCND2), CCND2 (gene 894); assay: LTEA_HepaRG_CCND2: Life Technologies and Expression Analysis (LTEA) Assay for Cyclin D2 (CCND2) using HepaRG (AID 2283449); details: mRNA level, 48 h; actives raise or lower the signal;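 further: CCND2 transcript measured by TaqMan qRT-PCR and normalised to three housekeeping genes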
Outline: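 HepaRG, 48 h dosing, 8-pt half-log curve from 100 uM, 0.5% DMSO; duplicate wells. Readout: CCND2 transcript by microfluidic qRT-PCR, housekeeping-normalised; bidirectional fit vs DMSO baseline.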

[19] = read-out: flavin-containing dimethylaniline monooxygenases 3 (FMO3), FMO3 (gene 2328); assay: LTEA_HepaRG_FMO3: Life Technologies and Expression Analysis (LTEA) Assay for flavin-containing dimethylaniline monooxygenases 3 (FMO3) using HepaRG (AID 2283453); details: mRNA level, 48 h; actives raise or lower the signal
Outline: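 Eight-point concentration-response in serum-free HepaRG cultures (top 100 uM, 0.5% DMSO, 48 h). Read-out: FMO3 mRNA level normalized to three endogenous control genes, fitted bidirectionally versus vehicle.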

[20] = read-out: growth arrest and DNA damage 45 (GADD45B), GADD45B (gene 4616); assay: LTEA_HepaRG_GADD45B: Life Technologies and Expression Analysis (LTEA) Assay for growth arrest and DNA damage 45 (GADD45B) using HepaRG (AID 2283461); details: mRNA level, 48 h; actives raise or lower the signal
Outline: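 Differentiated human HepaRG cells in serum-free induction medium exposed 48 h in duplicate to eight concentrations, top 100 uM, half-log steps, 0.5% DMSO. GADD45B mRNA by TaqMan qRT-PCR, normalized to ACTB, GAPDH, POLR2A; bidirectional fit versus DMSO.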

Measured: AC50

Sequence of Fatty acid synthase (Homo sapiens) (P49327 whole entry, looked up): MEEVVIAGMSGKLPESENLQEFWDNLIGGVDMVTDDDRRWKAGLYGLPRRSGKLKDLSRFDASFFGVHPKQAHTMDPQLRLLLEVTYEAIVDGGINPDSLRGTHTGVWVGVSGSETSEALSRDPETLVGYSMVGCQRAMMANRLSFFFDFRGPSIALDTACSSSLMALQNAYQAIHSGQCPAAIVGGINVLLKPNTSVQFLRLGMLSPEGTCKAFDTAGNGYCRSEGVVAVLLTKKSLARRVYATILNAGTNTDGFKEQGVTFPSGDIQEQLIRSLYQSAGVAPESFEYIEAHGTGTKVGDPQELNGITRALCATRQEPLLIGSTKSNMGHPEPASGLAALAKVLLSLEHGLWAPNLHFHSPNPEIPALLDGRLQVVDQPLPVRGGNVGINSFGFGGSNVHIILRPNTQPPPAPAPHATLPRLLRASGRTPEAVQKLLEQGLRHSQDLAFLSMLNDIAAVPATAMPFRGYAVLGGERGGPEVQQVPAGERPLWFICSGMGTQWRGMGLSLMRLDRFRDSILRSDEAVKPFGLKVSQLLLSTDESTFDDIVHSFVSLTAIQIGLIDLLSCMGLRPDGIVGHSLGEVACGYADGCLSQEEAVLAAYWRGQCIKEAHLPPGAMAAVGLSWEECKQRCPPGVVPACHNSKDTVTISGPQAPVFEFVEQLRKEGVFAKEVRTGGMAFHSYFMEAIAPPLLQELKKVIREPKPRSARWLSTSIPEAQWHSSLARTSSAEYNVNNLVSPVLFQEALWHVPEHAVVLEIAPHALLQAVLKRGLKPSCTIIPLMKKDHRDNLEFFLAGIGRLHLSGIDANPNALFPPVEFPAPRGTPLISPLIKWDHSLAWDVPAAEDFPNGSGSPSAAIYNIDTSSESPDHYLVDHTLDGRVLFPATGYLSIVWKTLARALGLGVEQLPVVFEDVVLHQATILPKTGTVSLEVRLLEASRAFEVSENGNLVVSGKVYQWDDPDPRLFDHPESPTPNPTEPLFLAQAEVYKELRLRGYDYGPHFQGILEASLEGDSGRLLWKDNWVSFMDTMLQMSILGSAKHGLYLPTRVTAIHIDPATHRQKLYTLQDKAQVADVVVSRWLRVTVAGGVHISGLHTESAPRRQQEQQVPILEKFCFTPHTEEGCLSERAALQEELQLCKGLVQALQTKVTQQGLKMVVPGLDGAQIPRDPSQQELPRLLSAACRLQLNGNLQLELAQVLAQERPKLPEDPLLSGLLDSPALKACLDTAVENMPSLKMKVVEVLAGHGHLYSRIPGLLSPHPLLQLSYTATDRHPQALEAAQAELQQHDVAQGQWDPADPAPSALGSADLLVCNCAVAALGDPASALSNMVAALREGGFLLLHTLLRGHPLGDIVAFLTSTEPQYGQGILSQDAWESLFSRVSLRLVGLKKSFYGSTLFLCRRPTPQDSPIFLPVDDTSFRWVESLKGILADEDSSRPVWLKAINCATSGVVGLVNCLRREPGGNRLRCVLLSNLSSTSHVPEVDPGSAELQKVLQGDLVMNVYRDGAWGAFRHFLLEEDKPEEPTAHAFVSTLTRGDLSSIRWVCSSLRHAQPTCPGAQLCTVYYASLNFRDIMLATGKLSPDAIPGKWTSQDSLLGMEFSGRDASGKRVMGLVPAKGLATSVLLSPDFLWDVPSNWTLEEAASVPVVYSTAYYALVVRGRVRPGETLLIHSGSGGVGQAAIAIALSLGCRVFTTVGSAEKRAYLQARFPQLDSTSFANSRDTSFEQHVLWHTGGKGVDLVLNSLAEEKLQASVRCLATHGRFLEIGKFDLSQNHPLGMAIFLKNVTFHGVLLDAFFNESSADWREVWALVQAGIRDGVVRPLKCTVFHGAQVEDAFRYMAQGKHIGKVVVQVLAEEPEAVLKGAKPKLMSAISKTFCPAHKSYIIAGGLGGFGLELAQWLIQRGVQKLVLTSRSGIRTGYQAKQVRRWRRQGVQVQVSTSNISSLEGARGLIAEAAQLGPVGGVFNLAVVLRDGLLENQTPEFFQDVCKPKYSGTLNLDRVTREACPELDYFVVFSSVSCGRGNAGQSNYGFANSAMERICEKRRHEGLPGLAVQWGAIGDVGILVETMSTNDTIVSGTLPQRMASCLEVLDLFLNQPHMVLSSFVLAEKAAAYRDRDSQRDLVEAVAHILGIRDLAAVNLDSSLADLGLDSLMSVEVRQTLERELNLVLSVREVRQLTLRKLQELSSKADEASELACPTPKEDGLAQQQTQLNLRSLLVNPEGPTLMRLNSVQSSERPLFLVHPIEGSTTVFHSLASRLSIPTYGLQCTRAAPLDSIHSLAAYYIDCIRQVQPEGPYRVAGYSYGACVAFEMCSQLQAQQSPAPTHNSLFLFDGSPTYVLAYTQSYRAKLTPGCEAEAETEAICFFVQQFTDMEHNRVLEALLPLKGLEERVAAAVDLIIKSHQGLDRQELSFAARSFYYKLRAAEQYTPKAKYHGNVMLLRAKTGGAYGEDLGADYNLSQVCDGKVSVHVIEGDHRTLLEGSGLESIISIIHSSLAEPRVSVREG
Sequence of Broad substrate specificity ATP-binding cassette transporter ABCG2 (Homo sapiens) (Q9UNQ0 whole entry, looked up): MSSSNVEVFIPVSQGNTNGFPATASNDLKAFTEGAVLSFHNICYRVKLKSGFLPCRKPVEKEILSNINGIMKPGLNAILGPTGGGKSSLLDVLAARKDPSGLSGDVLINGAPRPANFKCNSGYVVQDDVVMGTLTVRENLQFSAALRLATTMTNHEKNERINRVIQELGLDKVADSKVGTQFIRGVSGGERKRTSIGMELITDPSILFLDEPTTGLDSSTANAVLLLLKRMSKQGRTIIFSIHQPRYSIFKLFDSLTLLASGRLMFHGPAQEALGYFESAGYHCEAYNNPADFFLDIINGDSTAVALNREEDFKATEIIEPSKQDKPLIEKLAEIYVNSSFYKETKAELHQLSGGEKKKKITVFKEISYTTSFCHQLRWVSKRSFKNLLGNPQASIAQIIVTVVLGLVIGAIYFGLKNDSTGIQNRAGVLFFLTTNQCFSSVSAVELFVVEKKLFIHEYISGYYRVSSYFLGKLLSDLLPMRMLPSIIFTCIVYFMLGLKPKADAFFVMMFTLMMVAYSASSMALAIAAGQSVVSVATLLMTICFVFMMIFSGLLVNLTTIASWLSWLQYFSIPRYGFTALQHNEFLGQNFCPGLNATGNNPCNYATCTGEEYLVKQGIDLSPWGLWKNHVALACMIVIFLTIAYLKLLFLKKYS

O=C(Nc1ccc(Cl)cc1)Nc1ccc(Cl)c(Cl)c1
inactive: [4] | [5] | [8] | [10] | [14] | [16]
active: [1] 0.318 µM | [2] 23.1 µM | [3] 17.5 µM | [6] 16.6 µM | [7] 27.7 µM | [9] 18.6 µM | [11] 21.7 µM | [12] 11.8 µM | [13] 18.9 µM | [15] 15 µM | [17] 12.4 µM

CCCCOC(=O)CC(CC(=O)OCCCC)(OC(C)=O)C(=O)OCCCC
inactive: [2] | [3] | [18] | [4] | [5] | [6] | [19] | [7] | [8] | [9] | [11] | [12] | [13] | [20] | [14] | [15] | [16] | [17]

CCCCCCCCN(C)CCCCCCCC
inactive: [1] | [2] | [3] | [18] | [4] | [6] | [19] | [7] | [8] | [9] | [10] | [11] | [12] | [13] | [20] | [14] | [15] | [16] | [17]

O=CCCCC=O
inactive: [2] | [3] | [18] | [4] | [5] | [6] | [7] | [8] | [9] | [11] | [12] | [13] | [14] | [15] | [16] | [17]

Cc1ccc2oc(CN(Cc3ccccc3)C(=O)Nc3c(F)cc(F)cc3F)c(-c3ccc(Cl)cc3)c2c1
inactive: [2] | [3] | [18] | [4] | [5] | [8] | [9] | [12] | [14] | [15]
active: [1] 0.505 µM | [6] 8.81 µM | [11] 8.78 µM | [13] 19.7 µM | [16] 13.7 µM | [17] 17.6 µM

CCCCCCCCCCCC[N+](C)(C)C
inactive: [1] | [18] | [8] | [9] | [12] | [13] | [14]
active: [2] 82.5 µM | [3] 80.9 µM | [4] 82 µM | [6] 75.4 µM | [19] 79.3 µM | [11] 74.9 µM | [15] 73.9 µM | [16] 50 µM | [17] 67.5 µM

CC(=O)N1CCN(c2ccc(OC[C@H]3CO[C@](Cn4ccnc4)(c4ccc(Cl)cc4Cl)O3)cc2)CC1
inactive: [1] | [18]
active: [2] 89.3 µM | [3] 26.1 µM | [4] 12.3 µM | [6] 13.1 µM | [7] 0.698 µM | [8] 74.2 µM | [9] 33.4 µM | [11] 12.5 µM | [12] 77.6 µM | [14] 91.8 µM | [16] 31.1 µM | [17] 4.05 µM
